The entries come from a sample that favours hits as a whole. How many sequences the whole screen found active is unknown.
test system: T1, Caupolican (Caup) homeodomain DNA-binding domain; test: PBM E-score (8-mer, recovered from the published 9-mer minima) (E-score (dimensionless, -0.5 to 0.5)); Drosophila protein; higher = stronger relative binding preference, active = 0.31 or more
T1 sequence: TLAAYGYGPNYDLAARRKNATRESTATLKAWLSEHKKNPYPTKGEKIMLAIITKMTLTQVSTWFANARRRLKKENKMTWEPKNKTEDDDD
How it was run: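 Caup's homeodomain DNA-binding domain (residues 214-303) was made by in vitro transcription and translation and applied at 100 nM to custom-designed protein binding microarrays. Each value is an enrichment score that gives relative binding preference for a short DNA word, with higher meaning stronger. The 8-mer values were recovered from published 9-mer scores, each of which was the minimum of its two constituent 8-mer scores. A cutoff of 0.31 marks candidate sites.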

PBM E-score, inactive:
TACAGAAA 0.17
AAAGCCCC -0.238
CTACAGGA 0.245
GCGGTCTA -0.0746
ATGTGTTC 0.266
GGCTAAAC -0.0281
GCCCGTCC -0.243
CTCACAGC -0.124
GCATCTAC 0.0527
ACTAGCTC 0.0549
CAGTTAAG 0.0884
CTTTGACA 0.223
ATACACGC 0.275
AACTATTC 0.0523
AGGTTACG -0.0221
AAGGTCAA 0.00315
ACATAAAA 0.221
ATTGTTCC 0.112
ACAATGGC 0.0838
AAGTGGAC -0.00011
ACTACAAT 0.19
CTGTGTAA 0.294
AGTGTACG 0.152
AGTCATAA 0.146
AGCTTGTG -0.0301
CCATGATA 0.0656
AACAAGAG 0.243
GCCACCAA -0.183
ATACATTG 0.261
GGAGTTAC 0.0415
AGTACGTG 0.0988
GTTGTGTA 0.298
ACCTGGAC -0.0342
AGATTAGC -0.0125
ATGCATGC 0.107
CGTACTAG 0.107
AGTGTAAC 0.2
GCTGTACA 0.268
CATGGGAC 0.151
CTATGTTC 0.31
CGATCAAA -0.00998
ATACACAG 0.193
ATAAACAA 0.254
TGGTCAAA 0.0685
AATCTAGT 0.0691
AACAACCT 0.243
ATTATTAA 0.191
AGTATACA 0.309
ACTGACAG 0.0804
ATGCTGGG -0.069
CCATGTCC 0.292
AGTACACC 0.265
GAAGCGAA -0.0567
TGAGTGCA -0.0812
ATGTAAGG 0.303
CTAGGGCC -0.235
AAGTGAGA -0.0758
CAAGTGGG -0.0243
CCTTGTTC 0.24
AATGTCAC 0.303
ATGTCGAA 0.291
GCGTGTGA 0.0667
AAAACCGG -0.0173
GGATGTAC 0.305
CTTGTCGA 0.303
AAGCATTG 0.102
AAGGATGT 0.185
AGGGCAGC -0.267
CATATTTA 0.178
AGATCGCC -0.108
ATATATCG 0.0746
CAATTACG 0.0582
ATCATGGC -0.0613
TAACAAAA 0.119
GACTTGCA 0.0909
AACGTGTC 0.257
CCTGTCAA 0.172
CCGATCGA -0.133
AACGTACC 0.0531
GACAAGCC 0.212
ACTACAGG 0.199
CAACATCC 0.238
GCCGTGAA -0.0891
CAAAGTAC 0.172
ATGACAGA 0.22
AAGTACTA 0.197
CACGTGTC 0.266
TTGTTAAA 0.23
GGCATGAA 0.0161
AGCCCGAG -0.187
AGCGTCTA -0.0661
AAGTATCC -0.0551
CTGTTTTC 0.134
GAGCACAC 0.00424
ACAGTTGC 0.0312
ACATGACG 0.297
AAGTAAAG -0.0403
GAAGAACA 0.3
ATGTTCAG 0.295
CTGTTAGC -0.0813
GCAACAAC 0.205
CACGGGAA -0.0415
CTCATGCA 0.042
CAGAACAC 0.215
ACGTGTTC 0.279
ACAGTACG 0.0926
AACTACAG 0.177
TCTCACAA 0.048
GCTTGTGA -0.02
CGTTGTAG 0.154
GTAGTATA 0.219
ACACGACT 0.251
AACCGATG 0.0188
CACACGGA 0.00106
CTGTTGTC 0.256
ATATACTG 0.156
AAACATTC 0.209
CATTACAG 0.226
ACATAAGG 0.2
CGTATCAA 0.0341
TATGTAGA 0.226
GGTCTCCA -0.147
CTCATGGA 0.0584
TATACACA 0.289
CAGTTCTA 0.0212
ACCATGAC 0.0507
CACACGGG -0.0095
AACGTGTG 0.111
ACCATGAA 0.0242
CCGCATCC -0.16
CTTGTTGA 0.26
ATGTAACC 0.275
AGCATACA 0.202
GACTTACA 0.246
GTAGGCAC -0.096
ATTGTTGA 0.279
ACATGGAA 0.296
AACCAACT 0.143
CGTGATAG -0.0553
AACATAGA 0.232
ATCATGCA 0.103
CTTATACA 0.11
AAGAACAA 0.259
ACCCCTCG -0.218
ACGTTCAT 0.101
CCCTAGCG -0.171
CCATGGCA -0.0986

PBM E-score, active:
CTTGTAAC 0.424
ACCTTGTA 0.412
AATTAACA 0.326
ACATGTCT 0.417
ACAGTACA 0.331
AACATGTC 0.424
CATGTAGC 0.332
TACACATA 0.343
GTACTACA 0.376
ATGTACAA 0.453
CATGTTCG 0.399
GAGGTACA 0.326
ACATATAT 0.343
CCTTGTAG 0.322
AAACGTGT 0.31
TGTATCAA 0.315
CATGTAAC 0.431
GACAAGGA 0.314
GGCATGTA 0.378
CTAGTACA 0.337
GTTGTCAA 0.339
TAAGAACA 0.313
TGTTACAA 0.42
ACAAACAT 0.368
CATGTTGA 0.38
GTCGTACA 0.352
TGTAACAA 0.405
ATAACATG 0.424
CCATGTAA 0.404
GCATGTTA 0.397
CTATGTAA 0.338
CGTGTATA 0.321
CGTGTACC 0.35
ATACATAA 0.348
GTATGTAA 0.369
GTCGTGTA 0.386

From the supplement of paper PMC3724861
